This passage reports growth results from PubChem BioAssay (NCI).

Among the test systems are RPMI-8226 leukemia; OVCAR-8 ovarian; OVCAR-5 ovarian; OVCAR-4 ovarian; SK-OV-3 ovarian; IGROV1 ovarian; OVCAR-3 ovarian; HS 578T breast; NCI/ADR-RES ovarian; T-47D breast.
Experiment in all cases: NCI-60 one-dose screen, 48 h (100 = growth as untreated, 0 = no growth, -100 = all killed)
Details in all cases: 10 µM

The panel holds about 83,000 compounds, 20% with a hit somewhere; the sample as a whole holds those more often.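 Activity criterion: percent growth below 10, measured after cells in 96-well plates were exposed to a single compound concentration for 48 hours.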 Unmarked numbers belong to inactive results. Calls of active or inactive are those of the source.

On to `COc1ccc(Oc2nc(NC3CCCC3)nc(Sc3ccc(OC)cc3)n2)cc1`, for which the growth in the assay with RPMI-8226 leukemia is 63.7%; in the assay on OVCAR-8 ovarian, 65.4%; with OVCAR-5 ovarian, 91.1%; with OVCAR-4 ovarian it was 74.3%; in the assay with SK-OV-3 ovarian it was 82.8%; with IGROV1 ovarian, 64.9%. The growth with OVCAR-3 ovarian is 77.1%; in the assay on HS 578T breast, 83.8%; in the assay on NCI/ADR-RES ovarian, 66.2%; with T-47D breast, 55.9%.

For the molecule `COc1cc(Nc2ccnc(NCCNc3ccnc4cc(Cl)ccc34)n2)cc(OC)c1`, the growth in the assay with RPMI-8226 leukemia is -42.7% (active); with OVCAR-8 ovarian, 45.4%; in the assay on OVCAR-5 ovarian it was 43.9%; with OVCAR-4 ovarian, 42.4%; with SK-OV-3 ovarian it was 75.1%; with IGROV1 ovarian, 23.6%. Further, the growth with OVCAR-3 ovarian is 56.8%; in the assay on HS 578T breast it was 63.7%; in the assay with NCI/ADR-RES ovarian it was 67.9%; in the assay on T-47D breast, 15.5%.

Take `COc1cc(/C=C2\Oc3cc(OCC(=O)c4ccccc4)ccc3C2=O)cc(OC)c1OC`: the growth was 107% with RPMI-8226 leukemia; 109% with OVCAR-8 ovarian; 136% in the assay on OVCAR-5 ovarian; 109% in the assay with OVCAR-4 ovarian; 120% in the assay on SK-OV-3 ovarian; 55.1% in the assay on IGROV1 ovarian. Besides, the growth was 110% in the assay on OVCAR-3 ovarian, 107% in the assay on HS 578T breast, 97.2% in the assay on NCI/ADR-RES ovarian and 73.6% in the assay with T-47D breast.

`Cc1cccc(NC2=C(C#N)C(=O)NC3(CCCC3)S2)c1`: the growth in the assay on RPMI-8226 leukemia is 90%; in the assay on OVCAR-8 ovarian, 100%; in the assay with OVCAR-5 ovarian, 103%; with OVCAR-4 ovarian, 103%; in the assay on SK-OV-3 ovarian, 103%; in the assay with IGROV1 ovarian it was 168%. Further, the growth in the assay on OVCAR-3 ovarian was 116%; in the assay with HS 578T breast, 103%; in the assay on NCI/ADR-RES ovarian, 100%; in the assay on T-47D breast it was 102%.

With `COc1ccc2c(c1)sc1nc(-c3ccccc3)c(-c3ccsc3)n12`, the growth with RPMI-8226 leukemia is 15.2%; with OVCAR-8 ovarian, 30.8%; with OVCAR-5 ovarian, 51.6%; in the assay on OVCAR-4 ovarian, 62.8%; in the assay with SK-OV-3 ovarian it was 23.5%; with IGROV1 ovarian it was 31.1%. In addition, the growth with OVCAR-3 ovarian was -51.6% (active); in the assay with HS 578T breast, 3.75% (active); in the assay with NCI/ADR-RES ovarian, 9.35% (active); in the assay with T-47D breast it was 57%.

As to `Nc1ccc2cc(S(=O)(=O)O)cc(O)c2c1N=Nc1ccc(F)cc1`, the growth with RPMI-8226 leukemia was 106%; with OVCAR-8 ovarian, 107%; in the assay on OVCAR-5 ovarian, 99.5%; in the assay with OVCAR-4 ovarian, 137%; with SK-OV-3 ovarian it was 103%; with IGROV1 ovarian, 120%. Moreover, the growth in the assay on OVCAR-3 ovarian is 117%; in the assay on HS 578T breast it was 111%; in the assay with NCI/ADR-RES ovarian, 99.3%; in the assay with T-47D breast, 101%.

For `Nc1c(C(=O)Nc2cccc3ccccc23)sc2nc3c(cc12)C(=O)CCC3`, the growth was 15.7% with RPMI-8226 leukemia; 21% in the assay with OVCAR-8 ovarian; 40.3% in the assay with OVCAR-5 ovarian; 47.7% with OVCAR-4 ovarian; 5.64% (active) in the assay on SK-OV-3 ovarian; 23.7% with IGROV1 ovarian. In addition, the growth with OVCAR-3 ovarian was -26.7% (active); in the assay with HS 578T breast, 14.2%; in the assay on NCI/ADR-RES ovarian, 2.15% (active); in the assay on T-47D breast, 47.5%.

Take `CC(=O)[C@H]1CC[C@H]2[C@@H]3CCC4=CC(=O)C=C[C@]4(C)[C@H]3CC[C@]12C`: the growth with RPMI-8226 leukemia is 68%; in the assay on OVCAR-8 ovarian it was 92.4%; with OVCAR-5 ovarian it was 93.2%; in the assay on OVCAR-4 ovarian it was 87.2%; in the assay with SK-OV-3 ovarian, 104%; in the assay on IGROV1 ovarian, 94.8%. The growth with OVCAR-3 ovarian is 106%; in the assay with HS 578T breast, 96.2%; in the assay with NCI/ADR-RES ovarian it was 98.4%; in the assay with T-47D breast, 86.8%.

In the case of `COc1ccc(/C=C2/CN(CCC#N)C/C(=C\c3ccc(OC)cc3)C2=O)cc1`, the growth with RPMI-8226 leukemia was -17.2% (active); with OVCAR-8 ovarian, 1.11% (active); in the assay on OVCAR-5 ovarian, 59.7%; in the assay on OVCAR-4 ovarian, 17.3%; with SK-OV-3 ovarian, 13.4%; with IGROV1 ovarian it was 7.88% (active). Moreover, the growth with OVCAR-3 ovarian is -26% (active); with HS 578T breast, 33.1%; with NCI/ADR-RES ovarian it was 7.02% (active); in the assay with T-47D breast, 39.4%.

Regarding `COc1cc2c(cc1OC)N(CCO)C1=C(C(=O)OC1)C2c1ccc(Cl)c(Cl)c1` (stereo not given), the growth is 92.1% in the assay with RPMI-8226 leukemia; 103% in the assay on OVCAR-8 ovarian; 111% in the assay on OVCAR-5 ovarian; 104% with OVCAR-4 ovarian; 106% in the assay on SK-OV-3 ovarian; 110% in the assay on IGROV1 ovarian. Moreover, the growth with OVCAR-3 ovarian was 112%; with HS 578T breast, 103%; with NCI/ADR-RES ovarian it was 104%; in the assay with T-47D breast, 88.3%.

On to `CC(C)(C)c1ccc(N2CSC(=S)N(c3ccc(C(C)(C)C)cc3)C2)cc1`, for which the growth in the assay with RPMI-8226 leukemia was 76.5%; in the assay on OVCAR-8 ovarian it was 107%; in the assay on OVCAR-5 ovarian it was 101%; with OVCAR-4 ovarian it was 98.3%; in the assay on SK-OV-3 ovarian it was 94.1%; with IGROV1 ovarian, 55.3%. In addition, the growth in the assay on OVCAR-3 ovarian is 109%; with HS 578T breast it was 112%; with NCI/ADR-RES ovarian, 96.1%; in the assay on T-47D breast, 81.4%.

Take `O=C(Nc1nc2ccc(F)cc2s1)c1cc(-c2ccc(F)cc2)n2nc(-c3ccccc3)cc2n1`: the growth is 97.7% in the assay with RPMI-8226 leukemia; 38.6% in the assay on OVCAR-8 ovarian; 107% in the assay on OVCAR-5 ovarian; 17.9% in the assay with OVCAR-4 ovarian; 86.4% in the assay on SK-OV-3 ovarian; 122% with IGROV1 ovarian. Further, the growth in the assay on OVCAR-3 ovarian was 82.8%; with HS 578T breast it was 73.3%; in the assay on NCI/ADR-RES ovarian, 53%; in the assay on T-47D breast, 75.2%.

Regarding `Cc1ccc(Nc2cc(C)nc(NCCCNc3ccnc4cc(Cl)ccc34)n2)cc1`, the growth in the assay on RPMI-8226 leukemia was -63.8% (active); with OVCAR-8 ovarian, -60.7% (active); in the assay on OVCAR-5 ovarian it was 1.62% (active); with OVCAR-4 ovarian, -26.1% (active); with SK-OV-3 ovarian, -47.5% (active); in the assay on IGROV1 ovarian, 7.69% (active). The growth is -79.9% (active) in the assay with OVCAR-3 ovarian, -58.6% (active) in the assay on HS 578T breast, -33% (active) with NCI/ADR-RES ovarian and -73% (active) in the assay with T-47D breast.
